Among the data in PubChem BioAssay AID602385 (Sanford-Burnham Center for Chemical Genomics, 2012) are inhibition values, retold here.

The whole screen tested about 2,300 compounds, of which about 180 (7.8%) were called active. The list is a sample of the results. A number with no mark means an inactive call.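 Rule for the calls: active = average inhibition of at least 30% in the single-concentration confirmation test; inactive = the rest.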

The assay deals with DNA (cytosine-5)-methyltransferase 1 (Homo sapiens) (UniProt P26358). Put plainly: DNMT1 methyltransferase inhibitor retest, confirmation, biochemical, molecular beacon, fluorescence, single concentration (AID 602385). The following applies: DNMT1 molecular beacon HinP1I cleavage, at 10 µM, hits give high values.
DNA (cytosine-5)-methyltransferase 1 (Homo sapiens), sequence (P26358 504-1616 limits assumed): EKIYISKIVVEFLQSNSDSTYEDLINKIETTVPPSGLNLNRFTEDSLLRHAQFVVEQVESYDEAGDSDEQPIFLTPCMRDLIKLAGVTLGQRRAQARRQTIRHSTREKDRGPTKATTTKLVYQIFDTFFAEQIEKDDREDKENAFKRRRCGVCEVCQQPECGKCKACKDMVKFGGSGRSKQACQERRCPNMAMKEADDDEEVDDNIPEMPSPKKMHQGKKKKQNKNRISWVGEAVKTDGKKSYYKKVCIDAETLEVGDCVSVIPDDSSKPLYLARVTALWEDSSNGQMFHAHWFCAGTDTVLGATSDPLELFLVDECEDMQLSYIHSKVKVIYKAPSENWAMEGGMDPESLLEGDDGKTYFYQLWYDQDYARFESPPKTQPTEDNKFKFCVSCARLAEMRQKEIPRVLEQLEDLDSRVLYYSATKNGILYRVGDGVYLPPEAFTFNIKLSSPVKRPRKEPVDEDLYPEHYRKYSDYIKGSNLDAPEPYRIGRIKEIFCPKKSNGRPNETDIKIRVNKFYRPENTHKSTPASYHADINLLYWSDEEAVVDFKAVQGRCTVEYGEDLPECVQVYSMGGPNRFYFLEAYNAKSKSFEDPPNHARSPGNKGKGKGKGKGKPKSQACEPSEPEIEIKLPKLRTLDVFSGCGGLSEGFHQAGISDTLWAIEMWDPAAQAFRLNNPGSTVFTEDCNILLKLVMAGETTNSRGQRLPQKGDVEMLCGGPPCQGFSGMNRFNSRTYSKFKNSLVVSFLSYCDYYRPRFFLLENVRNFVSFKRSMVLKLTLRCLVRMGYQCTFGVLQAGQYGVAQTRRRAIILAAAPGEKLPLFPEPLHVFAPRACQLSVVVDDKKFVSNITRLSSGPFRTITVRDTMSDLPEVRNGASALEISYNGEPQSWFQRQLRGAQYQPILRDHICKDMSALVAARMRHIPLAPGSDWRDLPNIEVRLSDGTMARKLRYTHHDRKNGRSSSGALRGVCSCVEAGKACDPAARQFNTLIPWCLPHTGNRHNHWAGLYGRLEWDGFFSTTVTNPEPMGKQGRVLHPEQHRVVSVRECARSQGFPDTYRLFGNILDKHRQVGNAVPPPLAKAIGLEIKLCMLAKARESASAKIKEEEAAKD
On to `CCOC(=O)/C(C#N)=C/c1ccc(OCC(=O)Nc2ccccc2)c(OC)c1`, for which the inhibition is 4.96%. Under `CN(C)/C=C(/C(=O)c1ccc(Cl)cc1)S(=O)(=O)c1ccccc1` stands 5.43%; under `COc1ccc(Cc2nnc(NC(=O)Cc3cccs3)s2)cc1`, 87.7% (active). The figure for `COc1ccc(Cl)cc1NC(=O)CCS(=O)(=O)c1ccc(Br)cc1` is 21.9%; for `CCN(C(=O)CSc1nc(N)cc(=O)[nH]1)C1CCS(=O)(=O)C1` (stereo not given) it is 4.21%.

As to `O=C(Oc1ccc(-c2nc(-c3ccccn3)no2)cc1)c1ccccc1`, the inhibition was 29%. Consider `COc1ccc(Br)cc1/C=N/Nc1ccc(S(=O)(=O)Nc2ccccc2C(=O)O)cc1[N+](=O)[O-]`, for which the inhibition is 97.7% (active). The figure for `CCNC(=O)C1CCCN(C(=O)c2cc(F)ccc2C)CC1` (stereo not given) is 2.4%; for `c1ccc2cc3c(NCCN4CCOCC4)ccnc3cc2c1` it is 23.4%; for `COc1ccc(OC)c(NC(=O)c2cc(-c3cc(F)ccc3OCC3CCCO3)n[nH]2)c1` (stereo not given) it is 3.2%. Under `CCOC(=O)N1CC=C2C(C#N)=C(N)C(C#N)(C#N)[C@H](c3cccs3)[C@H]2C1` stands 9.81%; under `CCc1ccc(NC(=O)CS(=O)CC(=O)NCCCc2ccccc2)cc1` (stereo not given), 2.37%. Take `COc1ccc(NC(=O)CCn2ccnc2)c(OC)c1`: the inhibition is 3.76%. The figure for `O=C(CCN1C(=O)C2C3C=CC(C3)C2C1=O)Nc1ccccc1F` (stereo not given) is 1.42%. The figure for `O=C(CN1CCCSc2ccccc21)N1CCN(S(=O)(=O)c2cccc(F)c2)CC1` is 2.39%; for `Cc1ccc(C(=O)NNC(=O)c2cc3cc4ccccc4nc3s2)cc1` it is 3.71%. The figure for `NC1=CC(=O)C(=O)c2cccnc21` is 58.8% (active).

For `CCC/C=C(\CCC)C(NC(=O)Cc1ccccc1)c1ccc(C(=O)OC)cc1` (stereo not given), the inhibition is 1.76%. As for `CC1CN(C(=O)c2ccccc2NS(=O)(=O)c2cccc([N+](=O)[O-])c2)CC(C)O1` (stereo not given), the inhibition is 1.75%. For `Cc1onc(-c2ccccc2)c1C(=O)Nc1ccccc1C#N`, the inhibition was 1.14%. The figure for `O=C(Cn1nnc(-c2ccccc2)n1)N/N=C/c1ccc(-c2ccc(Cl)cc2)o1` is 2.46%; for `C=CCn1c(=S)[nH]c2scc(-c3ccco3)c2c1=O` it is 8.63%. Under `COc1ccc(C(=O)OCC(=O)Nc2cccc(C(C)=O)c2)cc1OC` stands 5.6%. Take `C=CCn1c(=NC(=O)c2ccc(S(=O)(=O)N3CCCC3)cc2)sc2cc(NC(C)=O)ccc21`: the inhibition was 1.72%. As to `Cc1ccc(N=C2NC(=O)/C(=C/C=C/c3ccco3)S2)cc1C`, the inhibition was 10.4%.

Broadly, the inhibition is the change of the read-out against control, counted positive when it falls.
